Screens (PubChem BioAssay)
The list is not random: actives were taken first. Their share in the collection is about 6.2%.
Cardio protect: myocardial damage modulation in H9c2 cells; H9c2 cardiomyocytes, H2O2 injury protection, ATPLite, 2 h; 360,000 tested, 0.63% active; protection from H2O2 cell death, % at 20 µM;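 active = compounds giving at least 50% protection of heart cells from peroxide-induced death in the single-dose screen, raw or plate-pattern-corrected value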;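 note: 0% = DMSO wells with peroxide and 100% = DMSO wells without peroxide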
SUMO Mot1 rescue: SUMOylation pathway inhibition by Mot1-301 growth rescue; AID 2716; 320,000 tested, 1% active; growth rescue, % at 18.8 µM; S. cerevisiae Mot1-301 growth rescue, ATP luminescence, 38.5C; percent above DMSO median, 100 means doubled;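 active = every valid replicate shows activation above 250% relative to neutral control wells; inactive = the rest, any valid replicate at or below 250%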;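 note: OY570 slx delta 5 strain wells were the positive control but not used for scaling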
AI-2 QS mod: modulates the Vibrio harveyi AI-2 quorum sensing system | Vibrio harveyi JMH597 AI-2 luminescence/OD600 ratio, 9 h; active compounds read low; strain lacks LuxN and CqsS sensors; 0 = neutral-control median | activity change, % at 7.5 µM | 300,000 tested, 0.4% active; in the data active = activity change below about -75%, passing the limit was not always enough; inconclusive = no clear call, values can overlap the other calls;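 note: luminescence divided by OD600 gain over 9 h not by final OD600 alone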
AHR activator: activates the human aryl hydrocarbon receptor; AID 2796; activation, % at 5 µM; AHR-responsive luciferase reporter cells, luminescence; P35869; 320,000 tested, 2.5% active; in the data active = activation above about 47%;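 note: 0% = vehicle wells and 100% = reference agonist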
GRIN3A LBD mod: NR3A (human) ligand-binding domain modulation; NR3A LBD differential scanning fluorimetry, Tm shift; 0% = protein alone, 100% = glycine-bound protein; Tm shift relative to glycine control, % at 25 µM; 340,000 tested, 2.5% active; AID 1259313;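 active = melting temperature shift of at least 10% of the positive control shift, at one fixed dose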
NTR1 agonist: NTR1 (human) agonism. NTR1-U2OS beta-arrestin-GFP spot imaging, agonist mode. activation, % at 20 µM. 330,000 tested, 0.17% active. AID 493036;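 active = activation at or above 40% of the spot to cytoplasm intensity ratio, with at least 20 cells analyzed; inconclusive = wells under 20 cells, flagged as cytotoxic or low count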;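 note: 0% = DMSO without peptide and 100% = 100 nM NTR1 peptide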
Target sequence (P30989 whole entry, looked up): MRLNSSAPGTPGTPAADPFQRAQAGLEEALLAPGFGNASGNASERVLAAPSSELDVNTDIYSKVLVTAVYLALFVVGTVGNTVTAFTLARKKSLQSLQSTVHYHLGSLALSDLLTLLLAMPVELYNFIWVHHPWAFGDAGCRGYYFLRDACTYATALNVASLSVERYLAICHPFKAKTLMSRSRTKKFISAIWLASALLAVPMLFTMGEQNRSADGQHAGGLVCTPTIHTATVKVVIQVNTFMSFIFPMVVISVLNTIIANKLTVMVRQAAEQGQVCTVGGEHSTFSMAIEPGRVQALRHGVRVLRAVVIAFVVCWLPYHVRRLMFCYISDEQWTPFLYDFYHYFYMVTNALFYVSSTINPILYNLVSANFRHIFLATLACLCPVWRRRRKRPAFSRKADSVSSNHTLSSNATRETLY
Yeast Mot1 SUMO: inhibits SUMO pathway, affecting Mot1-301 yeast growth | shares compounds with SUMO Mot1 rescue | S. cerevisiae Mot1-301 galactose growth, ATP luminescence, 24 h; -100 = growth of slx-deleted rescue strain | growth activity, percent, % at 42 µM | 2,300 tested, under 10 active | AID 493004;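 active = Signal drops as the depositor expects, and the fitted half-maximal dose is no more than ten times the top valid tested dose; inconclusive = Poor fit, or a flat curve whose signal drops by 30% to 70%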;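 note: more negative values mean stronger growth rescue toward the control strain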
Active calls of the source: *; ? = inconclusive; . = not tested or not shown; + = active, no number; ! = not active in a repeat.

SMILES	Cardio protect	SUMO Mot1 rescue	AI-2 QS mod	AHR activator	GRIN3A LBD mod	NTR1 agonist	Yeast Mot1 SUMO
Nc1[nH]n(-c2ccccc2)c(=O)c1N=Nc1ccc2c(c1)OCCO2	-14	48	-21	24	6	4	.
CCn1cnc2sc(-c3ccccc3)cc2c1=O	-17	412*	-1	-4	-2	0	-1
C=CCNC(=O)NC(=O)COC(=O)CCCSc1nc2ccccc2[nH]1	12	612*	31	0	-1	-2	0
Cc1cccc(/C=C\c2nc3ccccc3c(=O)[nH]2)c1	-8	14	-13	2	0	-1	.
Cc1cccc(C(=O)OCC(=O)NCC2COc3ccccc3O2)c1 (stereo not given)	0	15	.	-1	-1	0	.
CCN(CC)CCCNC(=O)CCn1nc(-c2ccccc2)ccc1=O	-2	-5	27	5	-2	1	.
COc1ccc(NC(=O)C2Cc3c(-c4cccc(C(N)=O)c4)ccnc3O2)cn1 (stereo not given)	36	.	.	.	.	.	.
CC(C)CNC(=S)N(CCO)Cc1cc2cc3c(cc2[nH]c1=O)OCO3	5	6	44	26	2	0	.
CN(C)C(CNC(=O)C1CCN(S(=O)(=O)c2ccccc2C(F)(F)F)CC1)Cc1ccccc1 (stereo not given)	4	.	.	.	2	-2	.
COc1cccc(OC)c1C(=O)N1CCN(Cc2ccccc2C)CC1	6	359*	-9	-1	1	1	1
COc1ccc(C(C(=O)NCc2ccccc2)N(Cc2ccco2)C(=O)c2snc(C(N)=O)c2N)cc1OC (stereo not given)	49	9	12	0	-2	-1	.
COc1ccc(N=C2SC(C(N)=O)CC(=O)N2CCc2ccc(OC)c(OC)c2)cc1 (stereo not given)	1	233	11	4	0	2	.
O=C(O)C1CCCN1C(=O)c1cncc(Br)c1 (stereo not given)	8	+	40	0	-1	0	1
CCOC(=O)c1ccc(NC(=O)CC2Sc3ncnn3C2=O)cc1 (stereo not given)	-8	674*	27	-5	3	-2	-1
COc1ccc(C2CC3(CC(C)(C)NC(=S)N3)Oc3cc(O)cc(C)c32)cc1 (stereo not given)	-5	978*	-8	0	0	1	0
O=C(O)c1cccc(N2C(=O)C3C4C=CC(C4=C(c4ccccc4)c4ccccc4)C3C2=O)c1 (stereo not given)	-1	599*	-2	1	0	2	0
Cc1ccc(S(=O)(=O)NN2CCCCCC2)cc1	-3	.	.	.	.	.	.
Cn1cnnc1-c1cccc(NS(=O)(=O)c2ccc(N3CCCC3=O)cc2)c1	9	+	5	-1	-1	0	1
N=c1ncn(CC(O)CO)c2nc(N3CCOCC3)[nH]c12 (stereo not given)	10	457*	6	1	-1	-1	0
CC(=O)N1CCC2(CC1)CC(=O)c1cc(OCC(=O)N3CCCC3)ccc1O2	4	488*	4	1	1	1	1
CN(C(=O)Cn1c(=O)oc2ccccc21)C1CCCCC1	9	0	.	2	1	-2	.
CN1CCN(C(=O)c2cccn(Cc3c(Cl)cccc3Cl)c2=O)CC1	-1	13	21	1	1	-1	.
O=C(CSc1ncccn1)NC1CCS(=O)(=O)C1 (stereo not given)	3	-11	6	7	1	0	.
O=C(NCc1ccccc1Cl)C1CCC(=O)N(CC2CCCCC2)C1 (stereo not given)	1	1	29	-1	1	0	.
CC(NC(=O)CCc1nnc(-c2ccc(-c3ccccc3)cc2)o1)c1nc2ccccc2[nH]1 (stereo not given)	4	452*	8	-5	-2	0	0
SMILES	Cardio protect	SUMO Mot1 rescue	AI-2 QS mod	AHR activator	GRIN3A LBD mod	NTR1 agonist	Yeast Mot1 SUMO
Clc1ccc(-c2ccc(-c3nn4c(-c5ccco5)nnc4s3)o2)cc1	26	-8	19	-1	0	14	.
Cc1ccccc1OCC1Cn2c(nc3c2c(=O)n(C)c(=O)n3C)O1 (stereo not given)	3	-8	21	5	-1	1	.
Cc1ccc(C(=O)N=c2sccn2C)cc1S(=O)(=O)N1CCOCC1	10	277	5	16	0	0	.
O=C(c1cc(Cl)c(=O)n(Cc2ccc(Cl)cc2)c1)N1CCOCC1	2	658*	20	-2	1	0	0
CCc1ccc(/C=C/C(=O)c2cc(Br)ccc(=O)c2O)cc1	10	18	11	23	-3	3	.
CC(C)(c1ccccc1)c1ccc(OCCN2CCOCC2)cc1	-3	444*	72	3	0	1	0
C=CCN(C(=O)CNC(=O)c1ccco1)C(C(=O)NC1CCCCC1)c1ccccc1 (stereo not given)	21	737*	39	1	-1	1	0
C[C@@H]1CN([C@H](C)CO)C(=O)CCCn2nncc2CO[C@@H]1CN(C)C(=O)C1CC1	6	.	.	.	.	.	.
Cc1cc(F)ccc1S(=O)(=O)Nc1ccccc1C(=O)Nc1ccc2[nH]c(=O)[nH]c2c1	14	370*	9	-3	9	1	0
Cc1ccc(C(C[N+](=O)[O-])c2c(C)[nH]n(-c3ccccc3)c2=O)cc1 (stereo not given)	7	401*	30	9	6	19	-2
CC1CCCN(C(=O)c2ccc3c(c2NCCO)C(=O)c2ccccc2C3=O)C1 (stereo not given)	3	-4	-13	9	5	7	.
O=C(COc1ccccc1)NCCS(=O)(=O)N1CCN(c2ccccc2)CC1	-3	380*	13	3	0	4	0
COc1ccc(CC(=O)N[C@@H]2c3cc(OC)c(OC)cc3C[C@H]2O)cc1	7	.	.	.	-2	4	.
O=c1c2ccccc2ncn1Cc1ccc2c(c1)OCO2	-4	428*	17	0	2	2	1
CC(C)CCOCc1nc2sc3c(c2c(=O)[nH]1)CCC(C)C3 (stereo not given)	2	593*	13	0	0	1	0
CN1C(C(=O)Nc2ccccn2)=C(O)c2sccc2S1(=O)=O	4	982*!	10	-1	3	1	0
CC1OC2CC(=O)OC2C2=C1C(=O)c1c(O)cccc1C2=O (stereo not given)	-17	.	.	.	.	.	.
Oc1ccccc1-c1cc(-c2ccco2)[nH]n1	-6	-18	-9	16	-1	1	.
CC1CCCCN1C(=O)C(Cc1ccccc1)N1C(=O)C2CCCCC2C1=O (stereo not given)	4	862*	36	-2	4	-2	-1
